Our source for the Inhibition values is ChEMBL document CHEMBL1157539, “Thousands of chemical starting points for antimalarial lead identification” (Nature, 2010).

Assay type in all cases: functional
The subject of assay [1] is Plasmodium falciparum. The assay can be described thus: GSK_TCMDC: Inhibition of Plasmodium falciparum 3D7 in whole red blood cells, using parasite LDH activity as an index of growth. Test compounds present at 2uM.
The test system of assay [2] is Plasmodium falciparum. The assay can be described thus: GSK_TCMDC: Inhibition of Plasmodium falciparum Dd2 in whole red blood cells, using parasite LDH activity as an index of growth. Test compounds present at 2uM.
A further assay has as its system HepG2. The assay can be described thus: GSK_TCMDC: Percent inhibition of human HepG2 cell line. Test compounds present at 10uM.

`Cc1cc(F)ccc1-c1nc(NCC(O)CNCCc2ccccc2)nc2c1ccc(=O)n2-c1c(F)cccc1F.O=C(O)C(F)(F)F` (centres undefined): the Inhibition with Plasmodium falciparum [1] was determined as 100%; with Plasmodium falciparum [2] it was 100%; in the assay on HepG2, 25%.

As to `Cl.Cn1c2ccccc2c2c3ccccc3c(CNC(CO)(CO)CO)cc21`, the Inhibition in the assay with Plasmodium falciparum [1] amounted to 96%; in the assay on Plasmodium falciparum [2], 78%; in the assay on HepG2, 67%.

Turning to `CN(C)CCCOc1ccc(CN2CC[C@H](NC(=O)c3ccc(Cl)c(Cl)c3)C2)cc1Cl.O=C(O)C(F)(F)F`, the Inhibition stood at 100% with Plasmodium falciparum [1], 35% with Plasmodium falciparum [2] and 65% with HepG2.

For the molecule `Cc1cc2nc(-c3ccc(/C=C/C(=O)NCCCc4ccccc4)cc3)[nH]c2cc1C`, the Inhibition in the assay with Plasmodium falciparum [1] was 96%; with Plasmodium falciparum [2], 13%; in the assay on HepG2, 15%.

`Cc1cc(NC(=O)Nc2ccc(N(C)C)cc2)c2cc(Cl)ccc2n1.Cl`: the values for the Inhibition with Plasmodium falciparum [1], in the assay with Plasmodium falciparum [2] and with HepG2 were 100%, 50% and 0%, respectively.

On to `CCCCCNc1nc2nc(N)nc(N)c2nc1-c1ccccc1.Cl`, for which the Inhibition was determined as 91% with Plasmodium falciparum [1], 0% in the assay with Plasmodium falciparum [2] and 9% with HepG2.

On to `N#Cc1ccc(N(CCOc2ccc(Cl)c(Cl)c2)Cc2ccccc2C(F)(F)F)cc1C(F)(F)F`, for which the Inhibition in the assay on Plasmodium falciparum [1] was found to be 90%; with Plasmodium falciparum [2], 57%; with HepG2, 13%.

On to `COc1ccccc1C1CCN(C2CCC(NC(=O)/C=C/c3cc(F)cc(C(F)(F)F)c3)CC2)CC1` (centres undefined), for which the Inhibition worked out at 98% with Plasmodium falciparum [1], 57% with Plasmodium falciparum [2] and 92% in the assay on HepG2.

Regarding `O=C(/C=C/c1ccccc1O)NCCCCCN1CCC(c2c[nH]c3ccccc23)CC1`, the Inhibition with Plasmodium falciparum [1] is reported as 95%; in the assay on Plasmodium falciparum [2], 1%; in the assay with HepG2, 7%.

With `Cc1cccc2nc(-c3cccc(-c4ccc(NC(=O)CC5NC(=O)c6ccccc65)cc4)c3)[nH]c12` (centres undefined), the Inhibition in the assay with Plasmodium falciparum [1] is 100%; in the assay on Plasmodium falciparum [2], 67%; in the assay on HepG2, 30%.

With `CC(C)c1ccc(CN2CCC(CNC(=O)c3cc(-c4cccc(C(F)(F)F)c4)cs3)C2)cc1.O=C(O)C(F)(F)F` (centres undefined), the results for the Inhibition in the assay with Plasmodium falciparum [1], in the assay on Plasmodium falciparum [2] and in the assay with HepG2 were 99%, 60% and 36%, respectively.

With `Cl.N=c1c2c(n(Cc3cccc(Cl)c3)c3c1CCC3)CCCC2`, the Inhibition with Plasmodium falciparum [1] was 97%; with Plasmodium falciparum [2], 86%; with HepG2, 0%.

`Cc1[nH]cnc1CSCCN/C(=N\C#N)NCCCCCCCCN/C(=N/C#N)NCCSCc1nc[nH]c1C`: the Inhibition with Plasmodium falciparum [1] amounted to 81%; in the assay with Plasmodium falciparum [2], 48%; in the assay on HepG2, 1%.

With `Cc1cc(N2CCCC2)nc(Nc2ccc(NC(=O)c3ccccc3)cc2)n1`, the Inhibition in the assay with Plasmodium falciparum [1] turned out to be 100%; with Plasmodium falciparum [2], 65%; in the assay with HepG2, 26%.

As for `COc1cc(F)c2ncc(F)c(CCN3C[C@H](CNCc4ccc5c(n4)NC(=O)CS5)[C@H](O)C3)c2c1.Cl`, the figures for the Inhibition in the assay with Plasmodium falciparum [1], in the assay with Plasmodium falciparum [2] and in the assay with HepG2 were 91%, 47% and 10%, respectively.

On to `CCCCNCc1ccc(-c2nc(CN(CCCn3ccnc3)C(=O)Nc3ccc(CC)cc3)cs2)cc1.O=C(O)C(F)(F)F`, for which the figures for the Inhibition in the assay on Plasmodium falciparum [1], in the assay on Plasmodium falciparum [2] and in the assay on HepG2 were 100%, 56% and 21%, respectively.

Take `CN1CCc2cc(CN3CC4(C)CC3CC(C)(C)C4)c(O)cc2C(c2ccccc2)C1.Cl` (centres undefined): the figures for the Inhibition in the assay on Plasmodium falciparum [1], in the assay with Plasmodium falciparum [2] and with HepG2 were 98%, 88% and 0%, respectively.

In the case of `Nc1ncc(-c2cccc(F)c2)cc1-c1nc2cc(F)ccc2[nH]1.O=C(O)C(F)(F)F`, the values for the Inhibition in the assay on Plasmodium falciparum [1], with Plasmodium falciparum [2] and in the assay on HepG2 were 100%, 88% and 54%, respectively.

Regarding `NC1=NC(c2ccccc2)(c2ccccn2)C(=O)N1CCCc1ccccc1.O=C(O)C(F)(F)F` (centres undefined), the Inhibition in the assay on Plasmodium falciparum [1] is on record as 85%; in the assay with Plasmodium falciparum [2], 64%; in the assay on HepG2 it was 0%.

For the molecule `Oc1ccc2nc(NCCCc3ccccc3)nc(NCCc3ccccc3)c2c1`, the Inhibition with Plasmodium falciparum [1] worked out at 99%; with Plasmodium falciparum [2], 88%; in the assay on HepG2 it was 31%.

For `CN(C)c1ccc(-c2csc(C(=O)NCC3CCN(CC4CCCCC4)C3)c2)cc1.O=C(O)C(F)(F)F` (centres undefined), the figures for the Inhibition in the assay on Plasmodium falciparum [1], with Plasmodium falciparum [2] and with HepG2 were 86%, 28% and 35%, respectively.

Turning to `Cc1ccc2c(N/N=C/c3cccc([N+](=O)[O-])c3)cc(C)nc2c1`, the results for the Inhibition in the assay with Plasmodium falciparum [1], in the assay on Plasmodium falciparum [2] and with HepG2 were 100%, 97% and 33%, respectively.

`CCc1c(CCNCCCCCCNCCc2ccc([N+](=O)[O-])cc2)ccc(OC)c1OC.Cl`: the Inhibition in the assay on Plasmodium falciparum [1] was 100%; in the assay with Plasmodium falciparum [2] it was 2%; in the assay on HepG2 it was 35%.

For the molecule `Cc1cc(O)nc(NC#N)n1`, the Inhibition in the assay with Plasmodium falciparum [1] turned out to be 99%; in the assay on Plasmodium falciparum [2], 3%; with HepG2 it was 8%.

For the molecule `CC(C)(C)c1ccc(CN2CCC(CNC(=O)c3cc(-c4ccccc4C(F)(F)F)cs3)C2)cc1.O=C(O)C(F)(F)F` (centres undefined), the Inhibition with Plasmodium falciparum [1] is 92%; with Plasmodium falciparum [2], 11%; in the assay on HepG2, 61%.

For the molecule `Fc1ccc(Nc2ccnc3cc(-c4ccc(CNCCN5CCOCC5)o4)ccc23)c(Cl)c1`, the Inhibition was 100% in the assay on Plasmodium falciparum [1], 99% in the assay with Plasmodium falciparum [2] and 34% with HepG2.

Turning to `CCCCC1(c2ccc(F)cc2)NC(=O)N(CC(=O)c2cc(C)n(Cc3ccco3)c2C)C1=O` (centres undefined), the Inhibition in the assay with Plasmodium falciparum [1] turned out to be 82%; with Plasmodium falciparum [2] it was 28%; in the assay with HepG2, 6%.

On to `O=C(NC1CCC(N2CCC(O)(c3ccc(F)cc3)CC2)CC1)c1cc2ccccc2[nH]1` (centres undefined), for which the Inhibition in the assay with Plasmodium falciparum [1] was 94%; in the assay with Plasmodium falciparum [2], 8%; in the assay with HepG2 it was 9%.

In general, Inhibition refers to the drop in the measured response relative to a control, in per cent. Low values mean a response near the control, high ones a response far below the control.
